Measured values published in PubChem BioAssay (EPA / NIEHS).
The source made the active and inactive calls. The calls were made as follows: active = hit-call score of the fitted dose curve at least 0.9, where 1 is the maximum; inactive = score below 0.9.

Columns and labels:
Settings in all cases: mRNA level, 48 h; actives raise or lower the signal
[1] = read-out: ABC Transporter (ABCB11), ABCB11 (gene 8647); test: LTEA_HepaRG_ABCB11: Life Technologies and Expression Analysis (LTEA) Assay for ABC Transporter (ABCB11) using HepaRG (AID 2283463)
Procedure, shortened: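 HepaRG, 48 h exposure, 8-pt half-log CRC top 100 uM, 0.5% DMSO vehicle, duplicates. Readout: TaqMan qRT-PCR of ABCB11 mRNA, housekeeping-normalized (ACTB/GAPDH/POLR2A). Bidirectional fit vs DMSO baseline.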

[2] = read-out: ABC Transporter (ABCC2), ABCC2 (gene 1244); test: LTEA_HepaRG_ABCC2: Life Technologies and Expression Analysis (LTEA) Assay for ABC Transporter (ABCC2) using HepaRG (AID 2283464)
Procedure, shortened: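 HepaRG, 48 h post-plating; serum-free induction medium; cpd 8-pt, 100 uM top, half-log, 0.5% DMSO, duplicate, 48 h. Readout: ABCC2 mRNA by qRT-PCR, norm. ACTB/GAPDH/POLR2A. Bidirectional fit vs DMSO baseline.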

[3] = read-out: Broad substrate specificity ATP-binding cassette transporter ABCG2 (Homo sapiens) (UniProt Q9UNQ0); test: LTEA_HepaRG_ABCG2: Life Technologies and Expression Analysis (LTEA) Assay for ABC Transporter (ABCG2) using HepaRG (AID 2283465)
Procedure, shortened: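 HepaRG, 48 h exposure, 8-pt half-log series from 100 uM, 0.5% DMSO vehicle, duplicates. Readout: ABCG2 transcript by qRT-PCR (Fluidigm array), housekeeping-normalized; bidirectional curve fit relative to DMSO baseline.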

[4] = read-out: Peroxisomal acyl-coenzyme A oxidase 1 (ACOX1) gene, ACOX1 (gene 51); test: LTEA_HepaRG_ACOX1: Life Technologies and Expression Analysis (LTEA) Assay for Peroxisomal acyl-coenzyme A oxidase 1 (ACOX1) gene using HepaRG (AID 2283467)
Procedure, shortened: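 HepaRG, 48 h chemical exposure, 8-pt half-log series from 100 uM top, 0.5% DMSO vehicle, duplicates. Readout: ACOX1 mRNA by Fluidigm qRT-PCR, housekeeping-normalized; bidirectional fit vs DMSO baseline.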

[5] = read-out: Alkaline Phosphatase, Placental (ALPP) gene, ALPP (gene 250); test: LTEA_HepaRG_ALPP: Life Technologies and Expression Analysis (LTEA) Assay for Alkaline Phosphatase, Placental (ALPP) gene using HepaRG (AID 2283468);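 as to AC50: differentiated human HepaRG liver cells in serum-free induction medium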
Procedure, shortened: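 HepaRG, 48 h plating then 48 h dosing, serum-free induction medium, 0.5% DMSO. 8 conc, half-log, max 100 uM, duplicates. Endpoint: ALPP transcript by qRT-PCR, housekeeping-normalized; gain or loss fitted vs DMSO.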

[6] = read-out: Bcl-2 (BAD) gene, BAD (gene 572); test: LTEA_HepaRG_BAD: Life Technologies and Expression Analysis (LTEA) Assay for Bcl-2 (BAD) gene using HepaRG (AID 2283469)
Procedure, shortened: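 HepaRG, 48 h exposure, 8-pt half-log curve from 100 uM in 0.5% DMSO, duplicates. Readout: TaqMan qRT-PCR for BAD mRNA, housekeeping-normalised (ACTB/GAPDH/POLR2A); gain or loss fitted against DMSO baseline.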

[7] = read-out: Bcl-2 (BAX) gene, BAX (gene 581); test: LTEA_HepaRG_BAX: Life Technologies and Expression Analysis (LTEA) Assay for Bcl-2 (BAX) gene using HepaRG (AID 2283470)
Procedure, shortened: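 Gene expression measured by Fluidigm qRT-PCR with three housekeeping genes for normalisation. HepaRG cells, plated 48 h beforehand, treated 48 h at up to 100 uM (8-point, half-log) in 0.5% DMSO. Bidirectional fitting versus DMSO.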

[8] = read-out: adenosine kinase (ADK) gene, ADK (gene 132); test: LTEA_HepaRG_ADK: Life Technologies and Expression Analysis (LTEA) Assay for adenosine kinase (ADK) gene using HepaRG (AID 2283471)
Procedure, shortened: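 Following 48 h exposure of HepaRG cells in 0.5% DMSO (top concentration 100 uM, duplicate wells), ADK mRNA induction or suppression was measured by qRT-PCR, normalised to ACTB/GAPDH/POLR2A, and fitted bidirectionally relative to vehicle.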

[9] = read-out: Alpha-fetoprotein (AFP) gene, AFP (gene 174); test: LTEA_HepaRG_AFP: Life Technologies and Expression Analysis (LTEA) Assay for Alpha-fetoprotein (AFP) gene using HepaRG (AID 2283472)
Procedure, shortened: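 AFP transcript measured by TaqMan qRT-PCR with three housekeeping genes for normalization, after 48 h chemical treatment of HepaRG cells (top 100 uM, half-log steps, 0.5% DMSO). Gain or loss fitted against vehicle.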

[10] = read-out: Apolipoprotein A-V (APOA5) gene, APOA5 (gene 116519); test: LTEA_HepaRG_APOA5: Life Technologies and Expression Analysis (LTEA) Assay for Apolipoprotein A-V (APOA5) gene using HepaRG (AID 2283474)
Procedure, shortened: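 Readout is APOA5 transcript level by qRT-PCR on Fluidigm dynamic arrays, normalized to three housekeeping genes. HepaRG cultures received chemicals for 48 h at up to 100 uM (half-log steps, 0.5% DMSO), with gain or loss scored relative to DMSO.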

[11] = read-out: Apoptosis regulator Bcl-2 (Homo sapiens) (UniProt P10415); test: LTEA_HepaRG_BCL2: Life Technologies and Expression Analysis (LTEA) Assay for Bcl-2 gene using HepaRG (AID 2283475)
Procedure, shortened: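 qRT-PCR of BCL2 transcript, normalized to three housekeeping genes (ACTB, GAPDH, POLR2A), after 48 h chemical exposure of HepaRG cells; concentrations top 100 uM with half-log dilutions, 0.5% DMSO vehicle, duplicates; changes up or down fitted relative to vehicle.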

[12] = read-out: Bcl-2 (BID) gene, BID (gene 637); test: LTEA_HepaRG_BID: Life Technologies and Expression Analysis (LTEA) Assay for Bcl-2 (BID) gene using HepaRG (AID 2283476)
Procedure, shortened: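 Duplicate 48 h treatments of HepaRG cells in serum-free induction medium spanned 100 uM downward in half-log steps, 0.5% DMSO. Transcript change quantified by qRT-PCR against three housekeeping genes, fitted up or down versus DMSO.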

Caspase-3 (Homo sapiens) = Caspase-3 (Homo sapiens) (UniProt P42574); test: LTEA_HepaRG_CASP3: Life Technologies and Expression Analysis (LTEA) Assay for cysteine-aspartic acid protease (CASP3) using HepaRG (AID 2283477)
Procedure, shortened: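 Read-out is CASP3 mRNA level by TaqMan qRT-PCR in human HepaRG cells after 48 h chemical exposure. Eight half-log concentrations topping at 100 uM were tested in 0.5% DMSO; gain or loss was fitted relative to DMSO.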

[13] = read-out: Cytochrome P450 (CYP24A1), CYP24A1 (gene 1591); test: LTEA_HepaRG_CYP24A1: Life Technologies and Expression Analysis (LTEA) Assay for Cytochrome P450 (CYP24A1) using HepaRG (AID 2283478)
Procedure, shortened: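 HepaRG, 48 h chemical exposure, 8-pt half-log CRC from 100 uM, 0.5% DMSO vehicle, duplicates. Endpoint: CYP24A1 mRNA by Fluidigm TaqMan qRT-PCR, normalized ACTB/GAPDH/POLR2A; gain/loss fit vs DMSO.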

[14] = read-out: Cytochrome P450 (CYP1A2), CYP1A2 (gene 1544); test: LTEA_HepaRG_CYP1A2: Life Technologies and Expression Analysis (LTEA) Assay for Cytochrome P450 (CYP1A2) using HepaRG (AID 2283479)
Procedure, shortened: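 CYP1A2 transcript induction or loss, quantified by Fluidigm qRT-PCR against three housekeeping genes, was fitted bidirectionally against 0.5% DMSO controls. Human HepaRG cells received eight half-log concentrations from 100 uM over 48 h.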

[15] = read-out: cysteine-aspartic acid protease (CASP8), CASP8 (gene 841); test: LTEA_HepaRG_CASP8: Life Technologies and Expression Analysis (LTEA) Assay for cysteine-aspartic acid protease (CASP8) using HepaRG (AID 2283480)
Procedure, shortened: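 qRT-PCR readout of CASP8 mRNA, normalized to three housekeeping genes, after 48 h chemical exposure of HepaRG cells; 8-point half-log series, top 100 uM, 0.5% DMSO vehicle. Bidirectional curve fitting against DMSO baseline.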

[16] = read-out: Cytochrome P450 (CYP2B6), CYP2B6 (gene 1555); test: LTEA_HepaRG_CYP2B6: Life Technologies and Expression Analysis (LTEA) Assay for Cytochrome P450 (CYP2B6) using HepaRG (AID 2283481)
Procedure, shortened: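 HepaRG cells plated 48 h, switched to serum-free induction medium, then dosed 48 h (8 points, half-log from 100 uM, 0.5% DMSO). RNA isolated; CYP2B6 expression measured by qRT-PCR; gain or loss fitted relative to DMSO.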

[17] = read-out: Cytochrome P450 2C19 (Homo sapiens) (UniProt P33261); test: LTEA_HepaRG_CYP2C19: Life Technologies and Expression Analysis (LTEA) Assay for CYP2C19 using HepaRG (AID 2283482)
Procedure, shortened: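 Transcript levels of CYP2C19 were quantified by qRT-PCR after HepaRG cells were treated for 48 hours with test chemicals up to 100 uM (eight half-log concentrations, 0.5% DMSO vehicle). Gain or loss of signal was fitted relative to DMSO.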

[18] = read-out: ATP-citrate lyase (ACLY), ACLY (gene 47); test: LTEA_HepaRG_ACLY: Life Technologies and Expression Analysis (LTEA) Assay for ATP-citrate lyase (ACLY) using HepaRG (AID 2283466)
Procedure, shortened: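 qRT-PCR readout of ACLY transcript after 48 h chemical treatment of HepaRG cells; expression normalized to three housekeeping genes. Eight-point half-log series, highest 100 uM, 0.5% DMSO vehicle. Gain or loss fitted against DMSO baseline.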

BCL2L11 (gene 10018) = test: LTEA_HepaRG_BCL2L11: Life Technologies and Expression Analysis (LTEA) Assay for Bcl-2 (BCL2L11) gene using HepaRG (AID 2283473)
Procedure, shortened: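 Read-out is BCL2L11 transcript level by qRT-PCR, normalized to three housekeeping genes and fitted bidirectionally against 0.5% DMSO vehicle. HepaRG cells received chemicals for 48 h in serum-free induction medium, 100 uM down in half-log dilutions.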

Measured: AC50

Sequence of Cytochrome P450 2C19 (Homo sapiens) (P33261 whole entry, looked up): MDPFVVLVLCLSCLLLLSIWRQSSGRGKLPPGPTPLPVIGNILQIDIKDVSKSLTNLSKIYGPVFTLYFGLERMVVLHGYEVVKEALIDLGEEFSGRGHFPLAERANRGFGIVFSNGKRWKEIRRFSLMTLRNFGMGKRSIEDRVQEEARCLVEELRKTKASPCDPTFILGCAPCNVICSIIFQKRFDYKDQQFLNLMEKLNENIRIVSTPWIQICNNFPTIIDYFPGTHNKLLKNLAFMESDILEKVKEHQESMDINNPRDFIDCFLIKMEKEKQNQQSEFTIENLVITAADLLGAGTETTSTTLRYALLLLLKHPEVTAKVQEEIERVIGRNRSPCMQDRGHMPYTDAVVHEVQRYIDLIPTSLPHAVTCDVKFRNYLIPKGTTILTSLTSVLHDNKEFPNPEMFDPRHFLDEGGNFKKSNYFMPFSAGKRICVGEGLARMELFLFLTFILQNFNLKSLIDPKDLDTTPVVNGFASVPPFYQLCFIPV
Sequence of Apoptosis regulator Bcl-2 (Homo sapiens) (P10415 whole entry, looked up): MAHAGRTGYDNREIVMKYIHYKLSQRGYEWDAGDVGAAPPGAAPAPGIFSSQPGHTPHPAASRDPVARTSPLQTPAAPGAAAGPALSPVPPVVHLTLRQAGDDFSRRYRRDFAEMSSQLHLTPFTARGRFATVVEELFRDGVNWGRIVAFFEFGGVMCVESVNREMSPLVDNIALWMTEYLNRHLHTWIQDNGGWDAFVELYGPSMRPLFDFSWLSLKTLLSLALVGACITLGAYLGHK
Sequence of Broad substrate specificity ATP-binding cassette transporter ABCG2 (Homo sapiens) (Q9UNQ0 whole entry, looked up): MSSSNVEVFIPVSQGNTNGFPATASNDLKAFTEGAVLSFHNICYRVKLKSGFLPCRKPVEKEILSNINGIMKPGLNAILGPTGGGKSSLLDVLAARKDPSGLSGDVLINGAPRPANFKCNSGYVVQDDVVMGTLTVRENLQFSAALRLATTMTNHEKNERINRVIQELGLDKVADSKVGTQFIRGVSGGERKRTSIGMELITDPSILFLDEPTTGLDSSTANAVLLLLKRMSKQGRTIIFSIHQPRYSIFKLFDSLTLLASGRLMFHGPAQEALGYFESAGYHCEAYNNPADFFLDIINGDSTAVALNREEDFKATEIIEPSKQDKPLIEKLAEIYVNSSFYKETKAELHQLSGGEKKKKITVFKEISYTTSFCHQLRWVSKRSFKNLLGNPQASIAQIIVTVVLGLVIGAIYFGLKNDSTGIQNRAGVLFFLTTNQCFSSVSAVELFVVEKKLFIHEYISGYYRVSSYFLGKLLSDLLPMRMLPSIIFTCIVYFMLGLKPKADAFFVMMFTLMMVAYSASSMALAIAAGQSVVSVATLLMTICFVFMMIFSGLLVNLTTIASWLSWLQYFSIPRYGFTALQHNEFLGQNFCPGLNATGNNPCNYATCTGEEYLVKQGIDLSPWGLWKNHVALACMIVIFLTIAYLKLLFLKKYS
Sequence of Caspase-3 (Homo sapiens) (P42574 whole entry, looked up): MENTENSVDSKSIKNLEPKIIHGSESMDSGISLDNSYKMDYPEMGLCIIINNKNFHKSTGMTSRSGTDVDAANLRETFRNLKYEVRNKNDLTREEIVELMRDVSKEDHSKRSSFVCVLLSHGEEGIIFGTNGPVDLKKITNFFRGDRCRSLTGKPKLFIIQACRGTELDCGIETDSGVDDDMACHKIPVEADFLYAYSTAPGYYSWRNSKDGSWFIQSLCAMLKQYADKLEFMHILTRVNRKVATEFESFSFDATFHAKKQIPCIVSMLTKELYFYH

N#CC(CCc1ccc(Cl)cc1)(Cn1cncn1)c1ccccc1 (stereo not given)
active: [1] 72.3 µM | [2] 50 µM | [3] 50 µM | [4] 34.3 µM | [5] 21.9 µM | [7] 68 µM | [9] 15.8 µM | [10] 50 µM | [11] 66.7 µM | [14] 85.6 µM | [16] 50 µM | [17] 76.1 µM
inactive: [6] | [8] | [12] | Caspase-3 (Homo sapiens) | [13] | [15]

CCCC1COC(Cn2cncn2)(c2ccc(Cl)cc2Cl)O1 (stereo not given)
active: [1] 36.9 µM | [2] 68.5 µM | [3] 22.2 µM | [4] 25.9 µM | [5] 25.6 µM | [7] 81 µM | [9] 24 µM | [11] 33.7 µM | [14] 50 µM | [16] 30.9 µM | [17] 74.5 µM
inactive: [6] | [8] | [12] | Caspase-3 (Homo sapiens) | [13]

CC(C)Oc1cc(-n2nc(C(C)(C)C)oc2=O)c(Cl)cc1Cl
active: [1] 58.8 µM | [2] 2.52 µM | [3] 26 µM | [4] 19.8 µM | [5] 69.8 µM | [9] 47.2 µM | [11] 81.1 µM | [16] 90.5 µM | [17] 1.44 µM
inactive: [6] | [7] | [8] | [12] | Caspase-3 (Homo sapiens) | [13]

C=CC1(C)OC(=O)N(c2cc(Cl)cc(Cl)c2)C1=O (stereo not given)
active: [1] 38.3 µM | [3] 11.1 µM | [14] 18.8 µM | [16] 7.99 µM | [17] 18.4 µM
not listed: [15] | [18] | BCL2L11 (gene 10018)
inactive: all other assays above

COc1nc(NC(C)C)nc(NC(C)C)n1
active: [14] 44.9 µM | [16] 6.01 µM | [17] 9.99 µM
not listed: [10] | [15] | [18] | BCL2L11 (gene 10018)
inactive: all other assays above

CCON=C(CC)C1=C(O)CC(c2c(C)cc(C)cc2C)CC1=O (stereo not given)
active: [2] 50 µM | [16] 29.5 µM | [17] 23.5 µM
not listed: [3] | [10] | [15]
inactive: all other assays above

CC(C)C1(C)N=C(c2nc3ccccc3cc2C(=O)O)NC1=O (stereo not given)
active: [14] 28.7 µM | [16] 6.39 µM | [17] 14.1 µM
not listed: [10] | [15] | [18] | BCL2L11 (gene 10018)
inactive: all other assays above
